UHRF1 binding – UHRF1 methyl-DNA binding inhibition; Q96T88; UHRF1 binding to methylated oligo, TR-FRET; inhibition, % at 4.4 µM; 370,000 compounds, 0.75% hits; AID 687016; in the data active means inhibition above about 21%;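 further: UHRF1 SRA domain binding a hemimethylated CpG hairpin DNA probe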
Target sequence (Q96T88 whole entry, looked up, the tested form may be a part): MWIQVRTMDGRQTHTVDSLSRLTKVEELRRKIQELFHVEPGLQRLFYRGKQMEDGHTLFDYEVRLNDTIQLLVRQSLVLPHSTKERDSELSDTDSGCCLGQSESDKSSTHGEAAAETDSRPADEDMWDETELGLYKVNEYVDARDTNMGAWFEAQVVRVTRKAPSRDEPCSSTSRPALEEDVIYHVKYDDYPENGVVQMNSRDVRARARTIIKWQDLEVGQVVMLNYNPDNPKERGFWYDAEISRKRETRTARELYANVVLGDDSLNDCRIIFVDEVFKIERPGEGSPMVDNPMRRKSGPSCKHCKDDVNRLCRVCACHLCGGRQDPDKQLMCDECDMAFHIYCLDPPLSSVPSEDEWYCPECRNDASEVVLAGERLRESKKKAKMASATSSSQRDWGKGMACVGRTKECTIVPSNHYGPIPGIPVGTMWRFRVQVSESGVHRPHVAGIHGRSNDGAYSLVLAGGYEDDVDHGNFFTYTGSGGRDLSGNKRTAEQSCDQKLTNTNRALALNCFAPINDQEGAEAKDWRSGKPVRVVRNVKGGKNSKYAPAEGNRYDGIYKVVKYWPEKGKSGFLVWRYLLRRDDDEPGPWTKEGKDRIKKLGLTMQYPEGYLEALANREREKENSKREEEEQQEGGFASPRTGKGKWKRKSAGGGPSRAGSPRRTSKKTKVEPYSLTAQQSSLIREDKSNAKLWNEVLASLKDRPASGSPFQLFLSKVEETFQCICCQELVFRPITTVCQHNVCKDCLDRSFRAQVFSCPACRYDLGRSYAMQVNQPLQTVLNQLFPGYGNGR
Rin1 Abl inh – human Rin1-Abl interaction inhibition; inhibition, % at 7.35 µM; AID 588664; 360,000 compounds, 0.4% hits; TR-FRET Rin1/Abl binding, biochemical; P00519+Q13671; in the data active means inhibition above about 5%, passing the limit was not always enough
MBD2 inh – blocks human MBD2 binding to methylated DNA. TR-FRET, MBD2 binding to methylated oligonucleotide. inhibition, % at 4.4 µM. 370,000 compounds, 0.31% hits; in the data active means inhibition above about 13%
LEDGF integ inh – blocks HIV-1 LEDGF/p75-dependent DNA integration; 370,000 compounds, 0.64% hits; inhibition, % at 3.7 µM; TR-FRET IN-LEDGF/p75 DNA integration, Eu/Cy5; AID 743269;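 active means inhibition above the screen-wide mean plus 3 SD, cut at about 13% in these data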;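 further: signal is the Cy5 over europium emission ratio at 671 and 618 nm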
TCR CD3 inh – inhibitors of human TCR-CD3 interaction | 360,000 compounds, 0.37% hits | AID 651800 | TAMRA-labeled TCR probe fluorescence, biochemical | inhibition, % at 9.4 µM; in the data active means inhibition above about 19%;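 further: recombinant mutant TCR 2C K166C tagged with TAMRA read by polarization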
IN multimer act – HIV-1 integrase multimerization activation, counter-screen; shares compounds with LEDGF integ inh; TR-FRET HIV-1 integrase multimerization, biochemical; activation, % at 7.7 µM; 2,000 compounds, 17% hits; in the data active means activation above about 8.9%
TRFRET interf – TR-FRET optical interference, LEDGF/p75 integration counter-screen | shares compounds with LEDGF integ inh | TR-FRET optical interference counterscreen, HIV-1 IN multimerization | inhibition, % at 7.7 µM | 2,000 tested, under 10 active | AID 1053135;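 active means inhibition above the mean over all tested compounds plus 3 SD, which no compound reached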
LEDGF integ conf – confirmation of HIV-1 LEDGF/p75-dependent integration inhibitors; TR-FRET LEDGF/p75-dependent HIV-1 integration, biochemical; inhibition, % at 3.7 µM; 2,000 compounds, 36% hits; shares compounds with LEDGF integ inh; in the data active means inhibition above about 14%
Each line names hits and unclear results; the compound was inactive in the other large screens (follow-up assays come after a bar, where shown). The list is not random: actives were taken first. Their share in the collection is about 2%.

O=C1c2c(O)cc(O)cc2O[C@@]12c1c(cc(O)c3c1O[C@H](c1ccc(O)cc1)[C@@H](O)C3)O[C@@H]2c1ccc(O)cc1	UHRF1 binding 23.9, LEDGF integ inh 17.7 | IN multimer act 13.3 | TRFRET interf inactive | LEDGF integ conf 39.0
CN1CCCCC(NC(=O)c2cccc(F)c2)C1=O (stereo not drawn)	none (no result: Rin1 Abl inh)
Cc1ccc(C)c(N(C(=O)c2csnn2)C(C(=O)NC2CCCCC2)c2cccnc2)c1 (stereo not drawn)	none
CC(C)OCCCN1CC(=O)N2C(c3ccccc3)c3[nH]c4ccccc4c3C[C@H]2C1=O (stereo partly drawn)	none
Cc1cc(Cl)cc(C)c1OCCCCN1CCOCC1	LEDGF integ inh 15 | IN multimer act inactive | TRFRET interf inactive | LEDGF integ conf inactive
O=C(O)c1cc(-c2ccccc2)nc(-c2ccccc2)c1	LEDGF integ inh 14.6 | IN multimer act inactive | TRFRET interf inactive | LEDGF integ conf inactive
C=CCn1c(N)c(C(=O)NCCC2=CCCCC2)sc1=S	LEDGF integ inh 19.0 | IN multimer act inactive | TRFRET interf inactive | LEDGF integ conf inactive
O=C(NCc1cnc2ccccn12)C1CCC(=O)N(Cc2ccccc2F)C1 (stereo not drawn)	LEDGF integ inh 16.7 | IN multimer act inactive | TRFRET interf inactive | LEDGF integ conf inactive
COc1ccc(COc2cc(-c3cccc(OC)c3)nc3ccc(NC(=O)c4ccc(OC)cc4)cc23)cc1	none
COC(=O)CCCC1=CC2=CC(=O)C(C)(OC(=O)c3cccs3)C(=O)C2=CN1Cc1ccco1 (stereo not drawn)	LEDGF integ inh 25 | IN multimer act inactive | TRFRET interf inactive | LEDGF integ conf 18
O=C(NCc1ccc2c(c1)OCO2)C(=O)NCC1OCCCN1S(=O)(=O)c1ccccc1 (stereo not drawn)	none
O=C(O)C(c1ccccc1)N1C(=O)/C(=C\c2ccc(O)c(O)c2)SC1=S (stereo not drawn)	LEDGF integ inh 23.0 | IN multimer act inactive | TRFRET interf inactive | LEDGF integ conf 51.0
COc1cccc(C2c3[nH]c4ccccc4c3C[C@H]3C(=O)N(C4CCN(Cc5ccccc5)CC4)CC(=O)N23)c1 (stereo partly drawn)	none
CCN(Cc1ccccc1)c1cc2c(c3c1ccn3C)C1CCC2O1 (stereo not drawn)	LEDGF integ inh 13 | IN multimer act inactive | TRFRET interf inactive | LEDGF integ conf inactive
O=C(C(=O)N1CCC(CNC(=O)C2COc3ccccc3O2)CC1)c1cccs1 (stereo not drawn)	LEDGF integ inh 20.8 (no result: Rin1 Abl inh) | IN multimer act inactive | TRFRET interf inactive | LEDGF integ conf inactive
C=CC[C@]12CCc3sccc3C1N(c1ccc(C(=O)OCC)cc1)C2=O (stereo partly drawn)	none
OC(C#CCN1CCCC1)(c1ccccc1)c1cccc(F)c1 (stereo not drawn)	none
CCC(=O)Nc1nnc(S(=O)(=O)N2CCCC2)s1	LEDGF integ inh 14.1 | IN multimer act inactive | TRFRET interf inactive | LEDGF integ conf inactive
Cc1ccccc1NC(=S)NNC(=O)c1csc2c1CCC(C)C2 (stereo not drawn)	LEDGF integ inh 50.7 | IN multimer act inactive | TRFRET interf inactive | LEDGF integ conf inactive
COC(=O)c1sc(N)c(C(=O)OC)c1COC(=O)[C@@H](NS(=O)(=O)c1cccc(Cl)c1)C(C)C	LEDGF integ inh 21 | IN multimer act inactive | TRFRET interf inactive | LEDGF integ conf inactive
Clc1ccc(-c2ccc(C=Nc3ccc(N4CCOCC4)cc3)o2)cc1	LEDGF integ inh 18 | IN multimer act inactive | TRFRET interf inactive | LEDGF integ conf inactive
CCOC1=C2[C@@H](CN(S(=O)(=O)c3ccc(C)cc3)[C@H]2c2ccc(Cl)cc2)[C@H]2C(=O)N(c3ccccc3)C(=O)[C@H]2C1	none
COc1ccc(C(c2c(C)n(C)n(-c3ccccc3)c2=O)c2c(C)n(C)n(-c3ccccc3)c2=O)cc1OC	none
O=C(O)c1c(Cl)c(Cl)c(Cl)c(Cl)c1C(=O)OCC1CCCO1 (stereo not drawn)	none
COCCn1c(C)cc(C(=O)CSc2nnc3ccccn23)c1C	LEDGF integ inh 15 | IN multimer act inactive | TRFRET interf inactive | LEDGF integ conf 33
Cn1c(=O)c(C(=O)c2ccc(S(C)(=O)=O)c(Cl)c2Cl)c(O)c2ccccc21	LEDGF integ inh 37.8 | IN multimer act inactive | TRFRET interf inactive | LEDGF integ conf inactive
Cc1cc(NS(=O)(=O)c2ccc(NC(=O)CSc3nnc(-c4ccncc4)n3Cc3ccco3)cc2)nc(C)n1	LEDGF integ inh 36 (no result: Rin1 Abl inh, TCR CD3 inh) | IN multimer act inactive | TRFRET interf inactive | LEDGF integ conf inactive
O=[N+]([O-])c1cc([N+](=O)[O-])c(Oc2ccc(Cl)c3cccnc23)cc1NN1CCCCC1	none
NNC(=O)c1cccn(Cc2cccc(C(F)(F)F)c2)c1=O	none
Cc1ccc(NC2c3ncccc3C(=O)N2Cc2ccco2)c(C)c1 (stereo not drawn)	LEDGF integ inh 20 | IN multimer act inactive | TRFRET interf inactive | LEDGF integ conf inactive
O=C(Nc1c(-c2ccccc2)[nH][nH]c1=O)c1ccc(-c2ccccc2)cc1	none (no result: Rin1 Abl inh)
Cc1cc(=O)[nH]c(SCC(=O)NCc2ccco2)n1	LEDGF integ inh 20 | IN multimer act inactive | TRFRET interf inactive | LEDGF integ conf 21
CC1(C(=O)NCc2ccccc2)Cc2c(-c3cccc(C(N)=O)c3)ccnc2O1 (stereo not drawn)	none
OC[C@H]1O[C@@H](c2nc(-c3ccc(CN4CCOCC4)cc3)no2)[C@H](O)[C@@H](O)[C@H]1O	LEDGF integ inh 15.5 | IN multimer act inactive | TRFRET interf inactive | LEDGF integ conf inactive
Cc1ccc(C(=O)OCN2C(=O)c3ccccc3C2=O)c(O)c1	none
Cc1ccc(NC2=C(N3CCCCC3)C(=O)c3ccccc3C2=O)cc1	LEDGF integ inh 17 | IN multimer act inactive | TRFRET interf inactive | LEDGF integ conf 38
O=C(O)CSc1cc(NS(=O)(=O)c2ccc(Br)cc2)c2ccccc2c1O	LEDGF integ inh 25 | IN multimer act inactive | TRFRET interf inactive | LEDGF integ conf 51
CCOC(=O)c1c(C)[nH]c(N=Nc2cc(C(=O)O)cc(C(=O)O)c2)c1C	LEDGF integ inh 14 | IN multimer act inactive | TRFRET interf inactive | LEDGF integ conf inactive
CCn1c(C)cc(/C=C2/SC(=S)NC2=O)c1C	none
COc1cccc(-c2cc(=O)[nH][nH]2)c1	LEDGF integ inh 21 | IN multimer act inactive | TRFRET interf inactive | LEDGF integ conf inactive
CCN1CCCC1CNC(=O)Cn1nc(C)n2c(cc3cc(F)ccc32)c1=O (stereo not drawn)	LEDGF integ inh 19 | IN multimer act inactive | TRFRET interf inactive | LEDGF integ conf inactive

Source: PubChem (The Scripps Research Institute Molecular Screening Center)
